Screening data as filed in PubChem.
This is a sample that favours compounds with a hit; in the whole collection about 11% have one here.
ALDH1A1 block = qHTS Assay for Inhibitors of Aldehyde Dehydrogenase 1 (ALDH1A1). Potency, µM (titrated, usually from 75.3 µM), without a hit: top-dose activity, negative = inhibition, most hits filed as inhibitors. Purified ALDH1A1, NADH fluorescence, propionaldehyde substrate. 220,000 tested, 7.3% active;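 further: potency means the concentration at half of the fitted maximal effect; plate controls were no enzyme wells and a reference inhibitor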
Target sequence (P00352 whole entry, looked up): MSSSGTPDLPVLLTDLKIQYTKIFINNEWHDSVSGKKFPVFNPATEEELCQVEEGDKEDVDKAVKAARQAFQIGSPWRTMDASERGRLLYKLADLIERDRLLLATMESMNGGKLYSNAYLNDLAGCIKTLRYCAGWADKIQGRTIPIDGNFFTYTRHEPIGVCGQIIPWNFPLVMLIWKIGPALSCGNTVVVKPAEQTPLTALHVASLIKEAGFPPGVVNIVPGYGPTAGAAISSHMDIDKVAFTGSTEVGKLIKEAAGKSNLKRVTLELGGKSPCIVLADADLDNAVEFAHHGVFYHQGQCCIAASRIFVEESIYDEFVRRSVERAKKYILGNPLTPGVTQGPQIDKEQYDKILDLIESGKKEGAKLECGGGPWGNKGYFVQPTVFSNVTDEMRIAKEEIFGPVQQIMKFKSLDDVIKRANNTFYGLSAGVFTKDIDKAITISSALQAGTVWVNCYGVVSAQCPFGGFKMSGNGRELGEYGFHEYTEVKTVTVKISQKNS
IMPase cell inh = qHTS Assay for Identifying the Cell-Membrane Permeable IMPase Inhibitors. Inositol monophosphatase 1 (Rattus norvegicus), P97697. CHO-M1 cells, IP1 accumulation, HTRF TR-FRET ratio. inhibition (IP1 accumulation), % at 46.1 µM. 120,000 tested, under 10 active; active means well fitted curve in the direction sought with a large enough effect in the signal ratio, not every such curve was filed as active; inconclusive means small, poorly fitted or top-dose-only effect, or a change in a side signal; inactive means no such curve, though single readings can be large or run the other way; the % refers to the signal ratio;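 further: cells stimulated with carbachol in lithium chloride buffer; plate controls were DMSO basal wells for no effect and reference inhibitor wells for full effect; higher means more IMPase inhibition seen as more IP1 and lower FRET ratio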
Target sequence (P97697 whole entry, looked up): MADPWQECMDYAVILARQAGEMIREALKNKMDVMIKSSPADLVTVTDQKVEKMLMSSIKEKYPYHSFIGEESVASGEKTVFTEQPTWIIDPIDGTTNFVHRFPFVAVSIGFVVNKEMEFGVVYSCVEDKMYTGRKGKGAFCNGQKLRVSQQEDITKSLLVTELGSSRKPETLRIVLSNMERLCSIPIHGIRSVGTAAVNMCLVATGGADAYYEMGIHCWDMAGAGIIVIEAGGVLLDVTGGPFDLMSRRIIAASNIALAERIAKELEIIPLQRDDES
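Elevated IP1 in lysates lowers TR-FRET signal (665/620 ratio and 620 channel reported). Cells were CHO-M1, given carbachol (50 uM as added) plus 50mM LiCl, pH 7.4, 30 min, 37C; compounds titrated up to 46 uM; AC50 by Hill equation.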
IMPase Li cell = qHTS Assay for Identifying the Cell-Membrane Permeable IMPase Inhibitors: Potentiation with Lithium; CHO-M1 cells, IP1 TR-FRET (IP-One), carbachol + lithium; Potency, µM (titrated, usually from 59.4 µM), inactives show at the top dose activity, negative = IMPase inhibition, hits mostly inhibitors; 210,000 tested, 0.35% active; AID 1457, 2008; active means well fitted curve in the direction sought with a large enough effect; inconclusive means small, poorly fitted or top-dose-only effect, or another doubt; inactive means no such curve, though single readings can be large; an effect the other way counts as inactive or inconclusive;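 further: IP1 builds up when IMPase is blocked and the TR-FRET signal falls; potency means the concentration at half of the fitted maximal effect; plate controls were basal vehicle for no effect and high inhibitor control for full effect; nearly all actives have a fitted effect of over 50% in size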
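CHO-M1, 2000 cells/well, 16–30 h culture; cpd + low Li+, 30 min 37C; lysis with d2-IP1/Eu-anti-IP1 Ab, 10 min RT; TR-FRET 665/620 ratio and 620 channel; AC50 via Hill.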
HPGD block = qHTS Assay for Inhibitors of HPGD (15-Hydroxyprostaglandin Dehydrogenase) | 15-hydroxyprostaglandin dehydrogenase [NAD(+)] (Homo sapiens), P15428 | 150,000 tested, 4.3% active | Potency, µM, for the others: top-dose activity change, negative = inhibition, most hits filed as inhibitors | AID 894, 2007 | purified HPGD, NADH fluorescence kinetic, PGE2 substrate; further: potency means the concentration at half of the fitted maximal effect
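20 nM HPGD preincubated 15 min at room temperature with compound in 50 mM Tris-HCl pH 8, 0.01% Tween 20. Started with 1 mM NAD+ and 30 uM prostaglandin E2; NADH fluorescence (360/450 nm) read 5 times over 30-s intervals, last minus first.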
NPSR antag = qHTS Assay for Antagonists of the Neuropeptide S Receptor: cAMP Signal Transduction | Q6W5P4 | CHO-NPSR cells, cAMP TR-FRET, antagonist mode | Potency, µM (series often up to 38.3 µM), for inactives: top-dose activity change, negative = inhibition, usual class: inhibitors | 220,000 tested, 1% active | AID 1461, 2008; active means well fitted curve in the direction sought with a large enough effect; inconclusive means small, poorly fitted or top-dose-only effect, or another doubt; inactive means no such curve, though single readings can be large; an effect the other way counts as inactive or inconclusive; further: potency means the concentration at half of the fitted maximal effect; nearly all actives have a fitted effect of over 50% in size
PNC inhibitor = High Content Assay for Compounds that inhibit the Assembly of the Perinucleolar Compartment; PC3M PTB-GFP, PNC prevalence imaging, 16 h; stronger effect = lower value; activity change (PNC), negative = inhibition, % at 10 µM; 140,000 tested, 3.1% active; AID 2417, 2010;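 active means readout at or below -70, meaning at least 70% loss of cells showing the perinucleolar compartment, a nuclear body marking cancer cells; inconclusive means readout between -30 and a set limit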;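 further: plate controls were DMSO wells for no effect and camptothecin positive control wells for full effect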
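Compounds are pinned in duplicate onto adhered PC3M cells stably expressing GFP-tagged PTB and incubated 16 h at 37 C. Cells are then fixed, nuclei stained with Hoechst, and PNC-positive cells counted.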
* marks the source's active call; other numbers are inactive results; ? = inconclusive; · = no result given; ! = a repeat was not active; [ ] = remark or other dose. Unless noted, the call rests on the fitted dose curve; in most records, active means well fitted inhibition curve with a large enough effect (not every such curve was filed as active); inconclusive means small, poorly fitted or top-dose-only effect, or another doubt; inactive means no such curve, though single readings can be large or run the other way. Unless noted, on the % scale 0 is the no-effect control and ±100 the full control effect.

SMILES	ALDH1A1 block	IMPase cell inh	IMPase Li cell	HPGD block	NPSR antag	PNC inhibitor
CC(C)C[C@@H]1NC(=O)[C@H](C(C)C)NC(=O)c2cc([N+](=O)[O-])cc(I)c2NCC[C@@H](C(N)=O)NC1=O	28µM*	·	2%	-14%	-11%	50
O=c1[nH]n2c(=O)c3c([nH]c2c1N=Nc1cccc(Cl)c1)CCC3	?	·	30%	7.1µM*	-35%	?
Cc1ccc(S(=O)(=O)N(C)CC(=O)OCc2nnc(-c3ccccc3)o2)cc1	?	-1	21%[38.3 µM]	25µM*	3%[46.1 µM]	-7
Brc1cc2[nH]cnc2c2ccccc12	14µM*	?	-26%[38.3 µM]	22µM*	22%[46.1 µM]	5
CC(C)Oc1cccc(-c2nnc(SCC(=O)Nc3ccc4c(c3)OCCO4)n2N)c1	13µM*	4	-7%[38.3 µM]	-12%	-12%[46.1 µM]	-8
O=S(=O)(c1ccccc1)N1CCC2(CCCN(Cc3ccccc3)C2)CC1	-15%	·	27%	-5%	·	·
COc1cc(-c2nn3c(-c4ccco4)nnc3s2)cc(OC)c1OC	11%	-4	-6%[38.3 µM]	-15%	-6%[46.1 µM]	-29
COc1ccc(CC(=O)OCc2cc3ccccc3[nH]c2=O)cc1	?	-6	-5%[38.3 µM]	-30%	-15%[46.1 µM]	7
CC1CCN(C(=O)c2cc3ccccc3c(=O)o2)CC1	1%	·	2%	25µM*	3%	-8
O=C(C1COc2ccccc2O1)N1CCOCC1 (stereo not given)	7%	-4	-12%[38.3 µM]	-25%	4%[46.1 µM]	?
CCCCCc1nnc(NC(=O)C2CCCO2)s1 (stereo not given)	?	8	32%[38.3 µM]	-7%	-13%[46.1 µM]	41
CC(=O)c1c(C)n(-c2ccc(C)cc2)c2ccc(OC(=O)COc3ccccc3)cc12	·	-3	·	·	·	·
CCn1c(-c2csc3c2CCCC3)n[nH]c1=S	?	·	-6%	25µM*	14%	33
C=CCN1C(=O)/C(=C/c2ccc(O)cc2)S/C1=N/c1nccs1	3.2µM*	·	15%	-8%	-2%	3
Cc1cc2oc(C(=O)Nc3ccc(S(=O)(=O)Nc4nccs4)cc3)cc(=O)c2cc1Cl	-16%	0	1%	32µM*	0%[46.1 µM]	32
O=C(c1sc(N2CCOCC2)nc1-c1ccccc1)N1CCCCC1	-8%	3	0%	0%	-1%	10
Cc1cnc(C(=O)OCC(=O)NC23CC4CC(CC(C4)C2)C3)cn1	25µM*	3	11%[38.3 µM]	0%	-12%[46.1 µM]	15
O=C(NCCc1ccc([N+](=O)[O-])cc1)c1ccccc1	·	·	·	·	15%[7.67 µM]	·
CCN(CC)S(=O)(=O)c1ccc(Cl)c(C(=O)NCc2ccccc2Cl)c1	7.9µM*	1	-3%[38.3 µM]	-6%	-29%[46.1 µM]	-12
Oc1ccc(-c2n[nH]c(=S)n2Cc2ccccc2)cc1	20µM*	3	20%[38.3 µM]	?	-16%[46.1 µM]	4
C=C[C@@](C)(O)CC[C@@H]1[C@@]2(C)CCCC(C)(C)[C@@H]2CC[C@@]1(C)O	40µM*!	-4	-7%	-9%	15%	·
COc1cc(S(=O)(=O)N(Cc2ccc(C)cc2)C2CCCCC2)ccc1-n1cnnn1	?	3	14%[38.3 µM]	-10%	?	19
CCOc1ccc(S(=O)(=O)NCCSCc2ccco2)cc1	2.8µM*	2	30%[38.3 µM]	-22%	-12%[46.1 µM]	?
Cc1ccc2cc(C3CC(c4ccco4)=NN3S(C)(=O)=O)c(Cl)nc2c1 (stereo not given)	18µM*	·	·	·	2%	·
COc1ccc2c(c1)[nH]c1c(=O)n(CCc3cnc[nH]3)cnc12	-1%	12	27%[38.3 µM]	-12%	-13%[46.1 µM]	30
SMILES	ALDH1A1 block	IMPase cell inh	IMPase Li cell	HPGD block	NPSR antag	PNC inhibitor
COc1ccc(-c2nc(-c3ccccc3)c(-c3ccccc3)[nH]2)cc1Br	·	1	·	·	·	·
COc1ccccc1C(=O)NCc1ccncc1	13%	-1	-7%[38.3 µM]	-4%	-6%[46.1 µM]	?
CCCCCCn1cnc2c(c1=O)c1nc3ccccc3nc1n2/N=C/c1ccco1	25µM*	-2	7%[38.3 µM]	-23%	-1%[46.1 µM]	?
CCC(CC)n1[nH]c(=O)c2c(C)cc(C)nc21	-9%	3	2%	-6%	-8%[46.1 µM]	-82*
CC/C(=N/O)c1cnnc(SC)n1	-7%	·	0%	-15%	11%	17
CCSc1nnc(-c2cccs2)o1	-13%	2	-1%[38.3 µM]	-29%	5%[46.1 µM]	-20
O=C(CN1CCc2ccccc21)Nc1ccc2c(c1)OCO2	13µM*	8	25%[38.3 µM]	-7%	-19%[46.1 µM]	17
O=[N+]([O-])c1ccc(-c2ccc(/C=N/Nc3nc(NCc4ccccc4)nc(N4CCOCC4)n3)o2)cc1	?	·	-8%	·	-33%	·
c1ccc(-n2nnnc2SCCCSc2nc3ccccc3s2)cc1	1.3µM*	4	16%[38.3 µM]	11µM*	-22%[46.1 µM]	-14
Cn1c(N)c(C(=O)COC(=O)Cn2cc(C(F)(F)F)ccc2=O)c(=O)n(C)c1=O	7%	-4	5%[38.3 µM]	16µM*	1%[46.1 µM]	?
Cc1cc(Nc2ccc(O)cc2)ccc1N	3.2µM*	·	37%	-13%	·	·
CS(=O)(=O)Nc1nnc(Cc2ccccc2)s1	-8%	?	-1%	-24%	5%[46.1 µM]	-100*
CN(C)Cc1cnc2ccc(Cl)cn12	3%	2	7%[38.3 µM]	-15%	3%[46.1 µM]	24
COc1ccc(/C=N/n2c(-c3cccs3)n[nH]c2=S)cc1	-9%	4	-2%[38.3 µM]	4µM*	-29%[46.1 µM]	23
CC(=O)Nc1nc2cc3c(cc2s1)OCO3	16%	5	-6%[38.3 µM]	-5%	-3%[46.1 µM]	42
O=C(NCCCn1ccnc1)c1cc(S(=O)(=O)N2CCOCC2)ccc1F	4%	·	4%	·	5%	·
COC(=O)c1ccc(S(=O)(=O)N2Cc3ccccc3C2)cc1	6%	·	7%	·	-6%	·
COc1ccc(N2CCN(S(=O)(=O)c3ccc(C(=O)NC4CCCC4)cc3)CC2)cc1	?	-3	-4%	-8%	5%[46.1 µM]	?
O=C(c1cc([N+](=O)[O-])ccc1N1CCCCC1)N1CCCCC1	20µM*	0	9%[38.3 µM]	?	-10%[46.1 µM]	99
COC(=O)c1ccc(CSc2nnnn2C)o1	-9%	6	35%[38.3 µM]	-13%	0%[46.1 µM]	-19
O=C(COC(=O)/C=C/c1ccc(Cl)cc1)NCCC1=CCCCC1	8%	·	-4%	-16%	12%	-90*
